Most compounds without a hit are left out; they make up all but 28% or so of the library.
CYP2C9 inh: blocks human cytochrome P450 2C9 | inhibition, % at 5 µM | CYP2C9 Supersomes, luciferin-H conversion, luminescence | 96,000 tested, 20% active | P11712;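 active = blocking of liver enzyme CYP2C9 beyond about 50% at 5 µM, limit read from the data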
CYP2C19 activ: cytochrome P450 2C19 (human) activation | recombinant CYP2C19, luciferin-H EGE luminescence; stronger effect = higher value; 0 = fully inhibited enzyme, 1 = untreated enzyme | activation factor at 5 µM | 96,000 tested, under 10 active | AID 1025;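 active = activation factor of at least 2 at 5 µM in the primary screen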;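 also: 0 = wells with 2.5 mM tranylcypromine and 1 = vehicle-only wells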
hDAT+cocaine: changed human dopamine transporter uptake under cocaine IC80; LLC-PK1 hDAT cells, [14C]-dopamine uptake with cocaine IC80; actives deviate in either direction; B-score at 10 µM; 110,000 tested, 1.3% active; AID 449768; Q01959;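 active = Z score or B-score, a plate-position-corrected score, falls beyond the plate's 99.7% confidence bounds, in either direction; inactive = both scores lie inside the 99.7% bounds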;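 also: scored against the spread of the other compound wells on the same plate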
Target sequence (Q01959 whole entry, looked up): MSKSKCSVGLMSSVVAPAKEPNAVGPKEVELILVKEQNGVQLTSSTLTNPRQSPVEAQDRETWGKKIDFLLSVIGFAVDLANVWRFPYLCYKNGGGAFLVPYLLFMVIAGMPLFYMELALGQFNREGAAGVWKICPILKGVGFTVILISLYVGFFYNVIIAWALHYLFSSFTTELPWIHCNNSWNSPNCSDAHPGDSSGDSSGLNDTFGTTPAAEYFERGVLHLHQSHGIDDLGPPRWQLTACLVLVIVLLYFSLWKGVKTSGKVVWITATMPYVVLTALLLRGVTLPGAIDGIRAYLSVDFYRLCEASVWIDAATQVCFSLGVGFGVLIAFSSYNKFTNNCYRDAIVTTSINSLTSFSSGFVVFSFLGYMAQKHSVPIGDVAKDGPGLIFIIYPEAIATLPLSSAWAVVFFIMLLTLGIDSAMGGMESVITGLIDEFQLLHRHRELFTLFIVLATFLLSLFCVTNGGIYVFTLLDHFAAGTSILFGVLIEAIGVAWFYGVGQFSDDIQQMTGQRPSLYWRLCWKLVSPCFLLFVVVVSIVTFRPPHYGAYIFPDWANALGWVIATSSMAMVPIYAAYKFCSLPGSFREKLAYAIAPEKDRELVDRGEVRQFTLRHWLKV
CYP2C19 inhib: human CYP2C19 inhibition; P33261; CYP2C19 Supersomes, luciferin-H EGE luminescence, 30 min; inhibition, % at 5 µM; 96,000 tested, 21% active;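 active = CYP2C19 inhibition above a set limit at 5 µM in the primary screen, cut at about 50% in these data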;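 also: plate controls were negative control wells for no effect and 2.5 mM tranylcypromine positive control for full effect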
CYP2C9 act: increases human cytochrome P450 2C9 activity. P11712. recombinant CYP2C9, luciferin-H conversion, luminescence; stronger effect = higher value; factor 1 = untreated enzyme, 0 = blocked. activation factor at 5 µM. 96,000 tested, 1.4% active. AID 1024;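 active = activation factor of 2 or more for CYP2C9 at a 5 µM dose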;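 also: 0 = sulfaphenazole-blocked wells and 1 = vehicle-only wells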
D1 allo mod: allosteric modulators of human D1 dopamine receptor. P21728. HEK293 D1, CRE-luciferase, dopamine EC30 potentiation; actives deviate in either direction. B-score at 10 µM. 58,000 tested, 5.9% active. AID 641;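 active = luminescence count or its row- and column-corrected plate score outside the 99.7% band of the plate's sample wells, on either side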
D1 mod confirm: confirmation of human D1 dopamine receptor allosteric modulators; shares compounds with D1 allo mod; HEK293 D1 CRE-luciferase, dopamine EC30 potentiation; stronger effect = higher value; luminescence at 10 µM; 2,200 tested, 88% active; AID 642;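 active = luminescence in either of two replicates above the same-plate mean plus 3 SD of the low-dose dopamine control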
D1 no dopamine: D1 (human) signaling in absence of dopamine; 1,900 tested, 0.8% active; HEK293 D1 CRE-luciferase, luminescence, no dopamine; stronger effect = higher value; AID 646; shares compounds with D1 allo mod; luminescence at 10 µM; in the data active = luminescence above about 3900
Isoprot counter: alters isoproterenol CRE-luciferase response in HEK293 cells. 2,200 tested, 63% active. HEK293 D1 CRE-luciferase, isoproterenol EC30 counter-screen. AID 647. shares compounds with D1 allo mod. calls only at 10 µM;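 active = luminescence in either replicate above plate mean of wells with a partly effective reference agonist dose plus 3 SD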;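 also: isoproterenol raises cAMP through native beta-adrenoceptor Gs so signal bypasses D1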
Numbers without * were called inactive; i = inactive; · = not tested or not shown; + = active, no number.

SMILES | CYP2C9 inh | CYP2C19 activ | hDAT+cocaine | CYP2C19 inhib | CYP2C9 act | D1 allo mod | D1 mod confirm | D1 no dopamine | Isoprot counter
O=C(c1cccs1)c1coc2ccc(O)c(CN3CCOCC3)c12 | 73* | 0.3 | 1 | 65* | 0.3 | 18* | 20688* | · | +
CCC(C)NS(=O)(=O)c1ccc(S(=O)(=O)N(CC(=O)Nc2ccccc2)Cc2ccco2)cc1 (stereo unspecified) | 42 | 0.7 | 0.19 | 29 | 0.6 | · | · | · | ·
CNC(=O)CN(c1cc(C)ccc1OC)S(=O)(=O)c1ccc(C)cc1 | 7 | 0.9 | -0.19 | 11 | 0.9 | 0.12 | · | · | ·
CN1CC(=O)N(CC(=O)NCc2ccc3c(c2)OCO3)C1=O | 0 | 1.1 | -0.22 | -6 | 1 | · | · | · | ·
Nc1nc(Cl)nc2c1ncn2[C@H]1C[C@H](O)[C@@H](CO)O1 | · | · | 0.3 | · | · | 7.5* | 10544* | 1496 | +
O=C(NCc1ccco1)C(c1ccco1)N(CCc1ccccc1)C(=O)Cn1nnc2ccccc21 (stereo unspecified) | -4 | 0.9 | -0.031 | 8 | 1 | -0.5 | · | · | ·
C#CCOCCOCCOCCNc1nc(N2CCN(C(=O)[C@H](CCCCN)n3cc(C(N)CO)nn3)CC2)nc(N2CCN(C(=O)[C@H](CCCCN)n3cc(C(N)COC(=O)C(F)(F)F)nn3)CC2)n1 (stereo partly specified) | · | · | 0.035 | · | · | · | · | · | ·
C=CCOc1nc(-c2ccncc2)nc2ccccc12 | 64* | 0.2 | 0.15 | 79* | 0.4 | 6.5* | 15684* | · | +
Cc1ccc(C(=O)N/N=C2\SCC(=O)N2c2cc(C)ccc2C)cc1 | · | · | 1.1 | · | · | · | · | · | ·
CC(=O)N1CCN(c2nc(CC(C)C)c3c(c2C#N)CCC3)CC1 | 73* | 0.3 | 0.75 | 73* | 0.3 | 18* | 22940* | 1688 | +
c1ccc(-n2c(SCc3ccncc3)nnc2-c2ccco2)cc1 | 76* | 0.4 | 0.61 | 59* | 0.2 | 10* | 14488* | · | +
Cc1cccc(Cn2c(=O)n(-c3ccc(CC(=O)NCc4ccco4)cc3)c(=O)c3sccc32)c1 | -2 | 1.2 | 0.24 | -15 | 1 | · | · | · | ·
CCSc1nc2c(c(=O)n1Cc1ccccc1)SC(C)C2 (stereo unspecified) | 16 | 0.8 | 0.57 | 16 | 0.8 | 3.4* | 11532* | 1552 | i
N#Cc1c(N)sc2c1CCCCCC2 | 4 | 0.6 | -0.097 | 42 | 1 | 5.8* | 13464* | 1508 | i
CCOC(=O)C(C(=O)OCC)[C@@H]1CS(=O)(=O)C[C@H]1C(C(=O)OCC)C(=O)OCC | 8 | 0.6 | 0.8 | 44 | 0.9 | -0.1 | · | · | ·
COC(=O)c1cc(COC(=O)c2cccnc2SC)oc1C | 0 | 0.9 | -0.41 | 12 | 1 | 0.071 | · | · | ·
COc1ccc(-c2ccc(=O)n(Cc3cc(=O)n4ccccc4n3)n2)cc1 | 12 | 0.6 | 1.2 | 42 | 0.9 | 26* | 20696* | 1572 | +
O=c1c2ccccc2nc(SCc2cccc(F)c2)n1Cc1ccco1 | 69* | 1 | 1.3 | 2 | 0.3 | 5.2* | 10716* | 1512 | i
Cc1noc(C)c1CSc1nc2sc(C)c(C)c2c(=O)n1C1CCCC1 | 90* | 0.7 | -0.99 | 29 | 0.1 | 10* | 13364* | 1472 | +
CCOC(=O)C1=C(C)NC(=O)NC1c1ccc2c(c1)OCCO2 (stereo unspecified) | 22 | 0.8 | -0.36 | 25 | 0.8 | 0.18 | · | · | ·
COc1ccc(C(=O)N[C@H]2COC(C)(C)O[C@H]2c2ccccc2)cc1 | -3 | 1 | 0.69 | -1 | 1 | -0.073 | · | · | ·
Cc1nc(N2CCN(C(=O)c3ccco3)CC2)c2c3c(sc2n1)CCCC3 | · | · | 1.2 | · | · | · | · | · | ·
CC(=O)Nc1ccc(Oc2cc(C#N)c(C#N)cc2N2CCCCCC2)cc1 | · | · | 2.1 | · | · | 4.9* | 8364* | 1744 | +
COCCCNC(=O)C(=O)N/N=C/c1ccc(OCC(=O)Nc2cccc(Cl)c2C)c(OC)c1 | 3 | 0.9 | -0.62 | 9 | 1 | · | · | · | ·
CCc1nnc(NC(=O)C2c3ccccc3Oc3ccccc32)s1 | · | · | -0.22 | · | · | · | · | · | ·
SMILES | CYP2C9 inh | CYP2C19 activ | hDAT+cocaine | CYP2C19 inhib | CYP2C9 act | D1 allo mod | D1 mod confirm | D1 no dopamine | Isoprot counter
CCOC(=O)c1cccnc1SCc1cc(=O)n2ccccc2n1 | 35 | 0.8 | 1 | 19 | 0.7 | 4.4* | 10728* | 1604 | +
Cc1ccc2nc(N3CCC(C(=O)O)CC3)nc(-c3ccccc3)c2c1 | 1 | 1 | 0.26 | -5 | 1 | 6.5* | 10876* | 1380 | +
CCOc1ccc(NC(=O)CSc2nnc(Cn3cnc4ccccc43)n2C)cc1 | · | · | -0.67 | · | · | · | · | · | ·
CCOC(=O)c1c(N)sc(C(=O)N2CCCCC2)c1C | · | · | 0.26 | · | · | · | · | · | ·
CC1c2[nH]c3ccccc3c2CCN1C(=O)Nc1ccccc1 (stereo unspecified) | · | · | -0.35 | · | · | -0.49 | · | · | ·
COc1ccc(S(=O)(=O)N2Cc3ccccc3CC2C(=O)N2CCOCC2)cc1OC (stereo unspecified) | 3 | 1.1 | -0.12 | -6 | 1 | · | · | · | ·
CN(C)c1ccc(C2N(c3ccc(F)cc3)C(=O)C3CCCN32)cc1 (stereo unspecified) | 30 | 0.6 | 0.29 | 36 | 0.7 | -0.011 | · | · | ·
CCOc1ccc2nc(NC(=O)CSc3nc4c(c(=O)n(C)c(=O)n4C)n3C(C)C)sc2c1 | 7 | 1 | · | 4 | 0.9 | 4* | 10912* | 1684 | +
COc1ccc(C2=NOC(C(=O)Nc3ccc(C(C)=O)cc3)C2)cc1OC (stereo unspecified) | 39 | 1 | 1.8 | 0 | 0.6 | 5* | 8288* | · | +
CCOC(=O)CCn1c2nc(C)cc(C)c2c(=O)n1-c1ccccc1 | 7 | 0.4 | 0.33 | 56* | 0.9 | 2.2* | 5272 | 1496 | i
COc1ccc(C2=NOC(C(=O)Nc3cc(Br)ccc3O)C2)cc1OC (stereo unspecified) | -1 | 0.9 | -0.43 | 12 | 1 | 38* | 25996* | 1720 | +
C=CCc1ccc(OCCCCN2CC(C)OC(C)C2)c(OC)c1 (stereo unspecified) | 14 | 0.7 | -0.062 | 31 | 0.9 | · | · | · | ·
c1ccc2c(c1)CCN(c1nc3ccccc3n3cnnc13)C2 | -6 | 0.9 | 2.2 | 12 | 1.1 | 7.9* | 13016* | 1668 | +
CCOC(=O)C1CSc2[nH]c(=O)sc2C1c1ccccc1 (stereo unspecified) | 62* | 0.2 | -1 | 81* | 0.4 | 8.2* | 11512* | 1668 | +
COc1ccc(N/C=C2\CCOC2=O)cc1 | 5 | 0.8 | -0.9 | 16 | 0.9 | 3.2* | 4948 | 1600 | i
Cn1c(N2CCCC2)nc2c1c(=O)n(Cc1ccc(Cl)cc1)c(=O)n2C | 21 | 0.9 | 0.5 | 13 | 0.8 | 9* | 17964* | 1940 | +
